Assay [1] in a line: NCI Yeast Anticancer Drug Screen. Data for the rad50 strain (AID 155).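 Also: 0% = growth of vehicle-only cultures of the same strain.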 To be noted: S. cerevisiae rad50 strain growth inhibition, stronger effect = higher value. A digest of the protocol:
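A DNA repair-deficient yeast mutant serves as the test organism; compound-induced growth inhibition is calculated against vehicle-treated cells.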

Assay [2] in a line: NCI Yeast Anticancer Drug Screen. Data for the mec2-1 strain (AID 157). To be noted: S. cerevisiae mec2-1 strain, stronger effect = higher value. An outline of the steps: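 Cells of the genetically defined mec2-1 yeast strain are incubated with test compound. Inhibition of growth is calculated against vehicle-treated controls.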
The nature of assay [3]: NCI Yeast Anticancer Drug Screen. Data for the sgs1 mgt1 strain (AID 161).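 Also: 0% = growth of cultures given vehicle only.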 The note with it: S. cerevisiae sgs1 mgt1 strain, stronger effect = higher value. An outline of the steps: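 Test agents were incubated with a DNA-repair-mutant yeast strain. Growth was then read and compared against vehicle-treated controls.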
The nature of assay [4]: NCI Yeast Anticancer Drug Screen. Data for the cln2 rad14 strain (AID 165).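 Also: 0% = growth equal to vehicle treated cultures.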 To be noted: S. cerevisiae cln2 rad14 strain, stronger effect = higher value. A digest of the protocol:
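The screen exposed genetically defined yeast (cln2 rad14) to test compounds and scored growth inhibition relative to vehicle-treated controls.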

Assay [5] can be described thus: NCI Yeast Anticancer Drug Screen. Data for the bub3 strain (AID 167). The note with it: S. cerevisiae bub3 mutant strain, stronger effect = higher value. An outline of the steps: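 Inhibition values come from growth of compound-treated mutant yeast normalised to vehicle-treated controls.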
The nature of assay [6]: NCI Yeast Anticancer Drug Screen. Data for the mlh1 rad18 strain (AID 175). The note with it: S. cerevisiae mlh1 rad18 strain growth inhibition, stronger effect = higher value. A digest of the protocol: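 Compound-treated yeast growth, normalised to vehicle controls. Strain bears defined DNA repair mutations.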
[7] abbreviates: at 5.0 µM (retest, dose inferred, filed as 0.5).
Setting [8] is: at 50.0 µM (retest, dose inferred, filed as 5.0).

Growth inhibition data for 9 compounds are collected here from PubChem BioAssay (NCI).

Compounds without any hit were thinned out: in the full panel of roughly 79,000, 15% have a hit. Unmarked numbers belong to inactive results. Active and inactive are the calls of the source. Rule as the data show it: active = growth inhibition above about 70%; inactive = the rest.

`O=c1c(-c2ccccc2)coc2cc(O)ccc12`: the growth inhibition was -14% in assay [1] (setting [7]); 8% in assay [1] (setting [8]); 60.6% in assay [1] (at 50.0 µM); 5% in assay [2] (setting [7]); 23% in assay [2] (setting [8]); 36.9% in assay [2] (at 50.0 µM). Further, the growth inhibition in assay [3] (setting [7]) was -6%; in assay [3] (setting [8]), 16%; in assay [3] (at 50.0 µM), 63.3%; in assay [4] (setting [7]), -12%; in assay [4] (setting [8]), -12%; in assay [4] (at 50.0 µM), 18.1%. The growth inhibition in assay [5] (setting [7]) is -25%; in assay [5] (setting [8]), 34%; in assay [5] (at 50.0 µM), 75.8% (active); in assay [6] (setting [7]), -3%; in assay [6] (setting [8]) it was 12%; in assay [6] (at 50.0 µM), 4.9%.
As for `C/C(=N\NC(=S)N1CCN(c2ccccc2)CC1)c1nccs1`, the growth inhibition in assay [1] (setting [7]) was 28%; in assay [1] (setting [8]) it was 96% (active); in assay [1] (at 50.0 µM) it was 90.5% (active); in assay [2] (setting [7]) it was 56%; in assay [2] (setting [8]), 98% (active); in assay [2] (at 50.0 µM), 91.8% (active). The growth inhibition was 33% in assay [3] (setting [7]); 99% (active) in assay [3] (setting [8]); 91.1% (active) in assay [3] (at 50.0 µM); 22% in assay [4] (setting [7]); 98% (active) in assay [4] (setting [8]); 90.9% (active) in assay [4] (at 50.0 µM). Further, the growth inhibition in assay [5] (setting [7]) was 63%; in assay [5] (setting [8]), 99% (active); in assay [5] (at 50.0 µM) it was 88.3% (active); in assay [6] (setting [7]), 34%; in assay [6] (setting [8]), 97% (active); in assay [6] (at 50.0 µM), 89.8% (active).
Consider `CC(=O)c1sc(Nc2ccc(Cl)c(Cl)c2)nc1C`, for which the growth inhibition in assay [1] (setting [7]) is 8%; in assay [1] (setting [8]), 35%; in assay [1] (at 50.0 µM) it was 95% (active); in assay [2] (setting [7]), 4%; in assay [2] (setting [8]) it was 19%; in assay [2] (at 50.0 µM), 81% (active). In addition, the growth inhibition was 27% in assay [3] (setting [7]); 22% in assay [3] (setting [8]); 97% (active) in assay [3] (at 50.0 µM); 1% in assay [4] (setting [7]); 35% in assay [4] (setting [8]); 91.2% (active) in assay [4] (at 50.0 µM). Further, the growth inhibition in assay [5] (setting [7]) was 1%; in assay [5] (setting [8]), 56%; in assay [5] (at 50.0 µM), 81.8% (active); in assay [6] (setting [7]), 15%; in assay [6] (setting [8]), 47%; in assay [6] (at 50.0 µM), 93.2% (active).
On to `CCCCCCCCCCCC(=O)c1c(O)c2ccccc2oc1=O`, for which the growth inhibition in assay [1] (setting [7]) is 6%; in assay [1] (setting [8]) it was -4%; in assay [1] (at 50.0 µM), 54.1%; in assay [2] (setting [7]) it was 45%; in assay [2] (setting [8]), 28%; in assay [2] (at 50.0 µM), 44.4%. For the same compound, the growth inhibition is 21% in assay [3] (setting [7]); -8% in assay [3] (setting [8]); 71.2% (active) in assay [3] (at 50.0 µM); -14% in assay [4] (setting [7]); -7% in assay [4] (setting [8]); 22.3% in assay [4] (at 50.0 µM). Besides, the growth inhibition in assay [5] (setting [7]) was 0%; in assay [5] (setting [8]), -21%; in assay [5] (at 50.0 µM), 43.8%; in assay [6] (setting [7]) it was -4%; in assay [6] (setting [8]), -4%; in assay [6] (at 50.0 µM), 68%.
With `C=C(C)C(CC=C(C)C)Cc1c(O)cc(OC)c2c1OC(c1ccc(O)cc1O)C(O)C2=O` (configuration not stated), the growth inhibition in assay [1] (setting [7]) is 29%; in assay [1] (setting [8]) it was 22%; in assay [1] (at 50.0 µM), 34.1%; in assay [2] (setting [7]), 27%; in assay [2] (setting [8]), 28%; in assay [2] (at 50.0 µM) it was 23.4%. The growth inhibition in assay [3] (setting [7]) is -23%; in assay [3] (setting [8]) it was 42%; in assay [3] (at 50.0 µM), 55.2%; in assay [4] (setting [7]) it was 19%; in assay [4] (setting [8]), 32%; in assay [4] (at 50.0 µM), 43.9%. For the same compound, the growth inhibition was -5% in assay [5] (setting [7]); 38% in assay [5] (setting [8]); 57% in assay [5] (at 50.0 µM); 24% in assay [6] (setting [7]); 23% in assay [6] (setting [8]); 85.3% (active) in assay [6] (at 50.0 µM).
In the case of `CCC(/C=C/c1ccccc1)=N\Nc1ccccc1`, the growth inhibition is 11% in assay [1] (setting [7]); 89% (active) in assay [1] (setting [8]); 47.7% in assay [1] (at 50.0 µM); -10% in assay [2] (setting [7]); 83% (active) in assay [2] (setting [8]); 79% (active) in assay [2] (at 50.0 µM). For the same compound, the growth inhibition in assay [3] (setting [7]) is 1%; in assay [3] (setting [8]), 91% (active); in assay [3] (at 50.0 µM) it was 34.1%; in assay [4] (setting [7]) it was -27%; in assay [4] (setting [8]), 76% (active); in assay [4] (at 50.0 µM), -12.3%. Moreover, the growth inhibition was -15% in assay [5] (setting [7]); 90% (active) in assay [5] (setting [8]); 87.3% (active) in assay [5] (at 50.0 µM); -13% in assay [6] (setting [7]); 95% (active) in assay [6] (setting [8]); 74.4% (active) in assay [6] (at 50.0 µM).
For the compound `O=C1C(Cl)=C(Cl)C(=O)C2CC=CCC12` (configuration not stated), the growth inhibition in assay [1] (setting [7]) is 68%; in assay [1] (setting [8]), 97% (active); in assay [1] (at 50.0 µM), 99.3% (active); in assay [2] (setting [7]), 92% (active); in assay [2] (setting [8]) it was 99% (active); in assay [2] (at 50.0 µM) it was 99.4% (active). Also, the growth inhibition in assay [3] (setting [7]) was 92% (active); in assay [3] (setting [8]), 99% (active); in assay [3] (at 50.0 µM), 99.6% (active); in assay [4] (setting [7]) it was 85% (active); in assay [4] (setting [8]), 99% (active); in assay [4] (at 50.0 µM), 99.1% (active). Further, the growth inhibition was 91% (active) in assay [5] (setting [7]); 99% (active) in assay [5] (setting [8]); 99.5% (active) in assay [5] (at 50.0 µM); 90% (active) in assay [6] (setting [7]); 99% (active) in assay [6] (setting [8]); 99.5% (active) in assay [6] (at 50.0 µM).
For `Clc1cc(Cl)c(OCCOCCI)c(Cl)c1`, the growth inhibition in assay [1] (setting [7]) was 0%; in assay [1] (setting [8]), 13%; in assay [1] (at 50.0 µM), 28.1%; in assay [2] (setting [7]), 2%; in assay [2] (setting [8]) it was 12%; in assay [2] (at 50.0 µM), 9.15%. The growth inhibition in assay [3] (setting [7]) is 1%; in assay [3] (setting [8]) it was 11%; in assay [3] (at 50.0 µM) it was 16.1%; in assay [4] (setting [7]) it was 1%; in assay [4] (setting [8]), -25%; in assay [4] (at 50.0 µM) it was 14.4%. Besides, the growth inhibition in assay [5] (setting [7]) was 10%; in assay [5] (setting [8]), 42%; in assay [5] (at 50.0 µM), 48%; in assay [6] (setting [7]), -3%; in assay [6] (setting [8]), 5%; in assay [6] (at 50.0 µM), 34%.
As to `C/C(=N\NC(N)=S)c1ccc(C2CCCCC2)cc1`, the growth inhibition in assay [1] (setting [7]) was 73% (active); in assay [1] (setting [8]), 97% (active); in assay [1] (at 50.0 µM), 97.2% (active); in assay [2] (setting [7]) it was 68%; in assay [2] (setting [8]), 98% (active); in assay [2] (at 50.0 µM), 95.7% (active). For the same compound, the growth inhibition was 88% (active) in assay [3] (setting [7]); 99% (active) in assay [3] (setting [8]); 98.2% (active) in assay [3] (at 50.0 µM); 61% in assay [4] (setting [7]); 97% (active) in assay [4] (setting [8]); 97% (active) in assay [4] (at 50.0 µM). The growth inhibition in assay [5] (setting [7]) is 60%; in assay [5] (setting [8]) it was 97% (active); in assay [5] (at 50.0 µM), 96.2% (active); in assay [6] (setting [7]), 83% (active); in assay [6] (setting [8]), 97% (active); in assay [6] (at 50.0 µM) it was 94.5% (active).
